We go through 40 compounds from PubChem BioAssay (EPA / NIEHS).

Structures are written as SMILES. Inconclusive results are not listed. The source made the active and inactive calls. How the source made its calls: active means hit-call score of the fitted dose curve at least 0.9, where 1 is the maximum; inconclusive means response in the unintended direction; inactive means score below 0.9.

For the experiment, the target named is Oxysterols receptor LXR-alpha (Homo sapiens) (UniProt Q13133). Briefly: ATG_LXRa_TRANS: Attagene TRANS-FACTORIAL HepG2 Assay for human Liver X Receptor alpha (LXRa) (AID 2282980). To be noted: HepG2 Attagene TRANS reporter, LXRa transactivation. The procedure: ATG_TRANS is a cell-based, multiplexed-readout assay that uses HepG2, a human liver cell line, with measurements taken at 24 hours after chemical dosing in a 24-well plate.ATG_LXRa_TRANS is one of 30 assay component(s) measured or calculated from the ATG_TRANS assay. It is designed to make measurements of mRNA induction, a form of inducible reporter, as detected with fluorescence intensity signals by Reverse transcription polymerase chain reaction (RT-PCR) and Capillary electrophoresis technology.Data from the assay component ATG_LXRa_TRANS was analyzed into 1 assay endpoint. This assay endpoint, ATG_LXRa_TRANS, was analyzed in the positive analysis fitting direction relative to DMSO as the negative control and baseline of activity. Using a type of inducible reporter, measures of mRNA for gain-of-signal activity can be used to understand the reporter gene at the transcription factor-level as they relate to the gene NR1H3. Furthermore, this assay endpoint can be referred to as a primary readout, because this assay has produced multiple assay endpoints where this one serves a reporter gene function. To generalize the intended target to other relatable targets, this assay endpoint is annotated to the nuclear receptor intended target family, where the subfamily is non-steroidal.
Chain of Oxysterols receptor LXR-alpha (Homo sapiens) (Q13133 whole entry, looked up): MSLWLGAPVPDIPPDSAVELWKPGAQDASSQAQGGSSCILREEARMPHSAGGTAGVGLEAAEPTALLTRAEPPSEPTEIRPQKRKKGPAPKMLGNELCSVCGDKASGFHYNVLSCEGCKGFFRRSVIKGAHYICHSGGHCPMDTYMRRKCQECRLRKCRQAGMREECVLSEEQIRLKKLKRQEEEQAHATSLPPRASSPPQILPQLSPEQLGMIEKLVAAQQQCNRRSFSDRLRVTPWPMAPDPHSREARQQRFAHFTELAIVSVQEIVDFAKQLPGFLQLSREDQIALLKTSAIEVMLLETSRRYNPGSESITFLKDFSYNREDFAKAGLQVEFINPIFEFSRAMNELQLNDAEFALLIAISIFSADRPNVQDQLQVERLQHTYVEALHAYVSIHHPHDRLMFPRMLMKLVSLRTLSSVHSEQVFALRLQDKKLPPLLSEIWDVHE
Human liver HepG2 cells are transiently transfected with multiple reporter transcription units (MRTUs) in 6-well plates using FuGene 6 reagent (Roche; 3 ml FuGene/1 mg DNA). The MRTU constructs are regulated by a cis-regulating element (promoter). […] A major difference between the CIS and TRANS system is that in CIS activities of endogenous TFs are measured, whereas the TRANS assay evaluates changes in activities of exogenous, chimeric NR-Gal4 proteins. […] At the end of 24 hour incubation, total RNA was isolated using TriZol reagent (Invitrogen). The isolated RNA is then reverse-transcribed using oligo(dT) primer and Mo-MLV reverse transcriptase (Invitrogen) with DNAse I (Ambion) treatment for 30 min. The one-tenth of the produced cDNA was amplified by PCR using Taq DNA polymerase (Invitrogen) and two reporter sequence-specific primers. The PCR products were fluorescently labeled by primer extension with 6-arboxyfluorescein (6-FAM) 5'-labeled reporter sequence-specific primer (2 min at 95 C, 20 s at 68 C and 10 min at 72 C) and these products were digested with 5U of HpaI (New England Biolabs) for 2h at 37 C. The fragments were purified using Qiaquick PCR columns (Qiagen), analyzed on an ABI 3130xL genetic analyzer (Applied Biosystems) with peak positions identified by using a set of X-rhodamine (ROX)-labeled MapMarker1000 molecular weight standards (BioVentures). The raw capillary electrophoresis data was processed using Attagraph software (Attagene).
As to `NS(=O)(=O)O`, the result was inactive. In the case of `O=C1c2ccc(O)c(O)c2C(=O)c2c(O)ccc(O)c21` it was “inactive”; in that of `C=CC(=O)OCCN(CC)CC`, “inactive”. As to `O=C(CC(=O)C(F)(F)C(F)(F)C(F)(F)F)c1cccs1`, the compound was classed as inactive. Regarding `CCCCCCCCC1CCC(=O)O1` (stereo not given), the compound was classed as inactive. With `O=C(Nc1cccc([N+](=O)[O-])c1)c1cc2ccccc2cc1O`, the compound was called inactive. To `CC1CNCC(C)O1` (stereo not given) belongs “inactive”; to `Cc1[nH]nc2c1N=C(c1ccccc1Cl)c1cc([N+](=O)[O-])ccc1N2`, “inactive”. To `CC(C)(C)c1ccc(O)c(O)c1` belongs “inactive”; to `CCCCCCc1ccc(N)cc1`, “inactive”. In the case of `CCCCCCCCCCCCCCCCCC[N+](C)(C)Cc1ccccc1` it was “inactive”; in that of `O=P(O)(O)CCC(F)(F)C(F)(F)C(F)(F)C(F)(F)C(F)(F)C(F)(F)C(F)(F)C(F)(F)F`, “inactive”; in that of `CCc1cccc(CC)c1NC(=O)C(=O)O`, “inactive”. For `NC(=NCCCCCCN=C(N)/N=C(\N)Nc1ccc(Cl)cc1)/N=C(\N)Nc1ccc(Cl)cc1`, the compound was classed as inactive. In the case of `O=C(F)C(F)(F)C(F)(F)C(F)(F)C(F)F` it was “inactive”; in that of `Cc1cc(C(=C2C=CC(=Nc3ccc(S(=O)(=O)O)cc3)C=C2)c2ccc(Nc3ccc(S(=O)(=O)O)cc3)cc2)cc(S(=O)(=O)O)c1N`, “inactive”. To `CCCCCCCCC(C)=O` belongs “inactive”. On to `OCC1CCC(CO)CC1` (stereo not given), for which the compound was called inactive. Turning to `Cc1cc(C(C)(C)C)c(O)c(C(C)(C)C)c1`, the compound was classed as inactive. To `Cc1cc(Cc2cc(C)cc(C(C)(C)C)c2O)c(O)c(C(C)(C)C)c1` belongs “inactive”.

With `O=C(O)CN(CCCN(CC(=O)O)CC(=O)O)CC(=O)O`, the compound was called inactive.

In the case of `O=C(c1cc(O)c(O)c(O)c1)c1ccc(O)c(O)c1O`, the call was inactive.

Turning to `C[N+](C)(CCCNS(=O)(=O)CCC(F)(F)C(F)(F)C(F)(F)C(F)(F)C(F)(F)C(F)(F)F)CC(=O)[O-]`, the outcome was inactive. In the case of `C=CCOCC(CO)(CO)CO` it was “inactive”; in that of `Nc1ccc(O)c(C(=O)O)c1`, “inactive”; in that of `O=C(OC(=O)C(F)(F)C(F)(F)F)C(F)(F)C(F)(F)F`, “inactive”. For `C/C=C/C(=O)C1=C(C)CCCC1(C)C`, the result was inactive. To `O=C(Nc1ccc(Cl)c(Cl)c1)c1cc(Cl)cc(Cl)c1O` belongs “inactive”; to `CC1=CC(=O)c2ccccc2C1=O`, “inactive”. To `O=P(O)(O)CCC(F)(F)C(F)(F)C(F)(F)C(F)(F)C(F)(F)C(F)(F)F` belongs “inactive”; to `CCCC=O`, “inactive”; to `O=c1cc(-c2ccccc2)oc2ccc3ccccc3c12`, “inactive”.

For the compound `O=C1OC2(c3ccccc31)c1cc(I)c(O)c(I)c1Oc1c2cc(I)c(O)c1I`, the call was inactive. Turning to `CN(C)CCOC(c1ccccc1)c1ccccc1`, the result was inactive.

In the case of `CCN(CCC#N)c1ccccc1`, the compound was called inactive. To `Cc1ccccc1C(OCCN(C)C)c1ccccc1` (stereo not given) belongs “inactive”; to `O=C(O)C(F)(F)OC(F)(F)C(F)(F)OC(F)(F)C(F)(F)OC(F)(F)C(F)(F)C(F)(F)C(F)(F)F`, “inactive”; to `Oc1cc2ccccc2cc1O`, “inactive”. In the case of `CC(C)C=O` it was “inactive”; in that of `Brc1ccc(Oc2ccc(Br)cc2Br)cc1`, “inactive”.
